Screening data as filed in PubChem BioAssay.
A selection: hits, their analogues and other compounds. The true share with any hit is near 1.6%.
S1P3 antag = antagonists of human S1P3 receptor | CHO S1P3 NFAT-BLA reporter, FRET fluorescence, antagonist mode | inhibition, % at 4.98 µM | hit rate 0.27% among 170,000 | AID 485;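 active means inhibition above the plate cutoff, the mean inhibition of test wells on that plate plus 3 SD, cut at about 28% in these data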;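 further: cells challenged with S1P at its EC80 of 0.8 µM; blue over green emission ratio from cleaved BLA substrate after 4 h stimulation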
Redox H2O2 prof = compounds producing H2O2 with reducing agent – biochemical, NIH compound library profiling, artefact control for MLSCN library redox annotation, primary screen | activation, % at 10 µM | DTT-dependent redox cycling H2O2, phenol red/HRP absorbance; 100% = 100 µM peroxide control, 0% = buffer | hit rate 0.03% among 200,000;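 active means activation of at least 50% relative to the plate's high and low controls in the primary single-dose screen; inactive means activation below 50%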;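 further: compound incubated with DTT at 0.8 mM final as the reducing agent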
S1P4 antag = human S1P4 receptor antagonism; O95977; S1P4-expressing cells, antagonist mode, reporter read-out; inhibition, % at 4.98 µM; hit rate 0.26% among 220,000; AID 1510; in the data active means inhibition above about 29%
p97 inhibitor = blocks human p97 ATPase activity; P55072; recombinant p97 ATPase, Kinase-Glo ATP luminescence, 3 h; inhibition, % at 8 µM; hit rate 0.42% among 220,000; AID 1481; in the data active means inhibition above about 15%
Target sequence (P55072 whole entry, looked up): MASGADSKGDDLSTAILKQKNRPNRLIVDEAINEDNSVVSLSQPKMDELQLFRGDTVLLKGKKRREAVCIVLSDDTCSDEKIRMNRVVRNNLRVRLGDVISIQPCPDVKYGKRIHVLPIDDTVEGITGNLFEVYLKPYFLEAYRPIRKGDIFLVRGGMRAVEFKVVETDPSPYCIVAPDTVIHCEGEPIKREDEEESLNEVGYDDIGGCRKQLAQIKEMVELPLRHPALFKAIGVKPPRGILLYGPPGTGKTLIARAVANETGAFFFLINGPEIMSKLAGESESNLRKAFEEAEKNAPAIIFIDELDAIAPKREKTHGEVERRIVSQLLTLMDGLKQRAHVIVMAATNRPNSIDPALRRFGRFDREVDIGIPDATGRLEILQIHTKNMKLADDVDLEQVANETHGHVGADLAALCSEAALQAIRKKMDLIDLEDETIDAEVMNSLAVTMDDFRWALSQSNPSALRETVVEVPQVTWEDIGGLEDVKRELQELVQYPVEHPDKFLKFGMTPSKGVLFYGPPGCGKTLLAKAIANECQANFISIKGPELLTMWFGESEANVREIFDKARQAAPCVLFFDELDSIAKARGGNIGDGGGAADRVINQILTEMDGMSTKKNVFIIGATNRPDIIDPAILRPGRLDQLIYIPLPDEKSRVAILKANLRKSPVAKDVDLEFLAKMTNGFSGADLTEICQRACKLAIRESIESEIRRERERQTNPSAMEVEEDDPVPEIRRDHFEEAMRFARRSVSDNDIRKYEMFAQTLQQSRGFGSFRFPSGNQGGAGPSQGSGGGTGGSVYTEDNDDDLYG
S1P4 ag = activates the human S1P4 receptor | O95977 | hit rate 0.35% among 220,000 | AID 1509 | activation, % at 4.98 µM | S1P4-expressing cell line, agonist reporter assay; in the data active means activation above about 11%
Arbovirus inh = arbovirus infection inhibition; arbovirus infection cell-based antiviral screen; inhibition, % at 10 µM; hit rate 0.37% among 200,000; in the data active means inhibition above about 30%
Hits are given with their value; . = inactive; / = not tested or not shown; ! = not active in a repeat.

SMILES	S1P3 antag	Redox H2O2 prof	S1P4 antag	p97 inhibitor	S1P4 ag	Arbovirus inh
Fc1ccc(Br)cc1C1C=C(c2ccc(Br)cc2)Nc2ncnn21 (stereo unspecified)	/	.	.	.	.	70.8
CCOC(=O)CSc1nc(=O)n2cc(C)ccc2n1	.	.	.	.	.	.
CCOC(=O)N1CCC(N2C(=O)c3ccc(C(=O)O)cc3C2=O)CC1	.	.	.	.	.	.
NC(=O)c1snnc1-c1ccccc1	.	/	.	.	.	/
O=C(CCC(=O)NNC(=O)c1ccccc1[N+](=O)[O-])NCc1ccccc1	.	.	.	.	.	.
Cc1cc(C)c2nc(-c3ccccn3)cc(C(=O)Nc3cc(C)on3)c2c1	54.1	.	.	.	.	.
Cc1ccc(OCCCCNC2CCCC(C)C2C)c(C)c1 (stereo unspecified)	.	.	.	.	.	.
NC(=O)[C@H](Cc1cc2ccccc2s1)NC(=O)[C@@H]1CC2(CC(c3cccc(NC(=O)[C@@H]4CCC(=O)N4)c3)=NO2)CN1C(=O)/C=C/Sc1ccccc1 (stereo partly specified)	.	.	.	17.2	.	.
Cc1ccc2nc3cc([N+](=O)[O-])cc([N+](=O)[O-])c3cc2c1	.	.	29.3	.	.	.
Cn1nc(C(=O)NCc2ccc(F)cc2)c2ccccc2c1=O	90.6	.	.	.	.	.
O=C(NCc1ccc2c(c1)OCO2)c1nnc(Cc2ccc(F)cc2)o1	105.9	.	.	.	.	.
CSc1nc(-c2ccc(Cl)cc2Cl)[nH]c(=O)c1C#N	.	.	.	.	.	42.1
Nc1nc2ccccc2n1/N=C/c1ccc(-c2ccccc2)o1	.	.	.	.	.	39.1
COCCNC(=O)Cc1ccc(Br)cc1	.	.	.	.	.	.
Cc1cccc(N2CSC3=C(C#N)C(c4ccc(C)o4)CC(=O)N3C2)c1 (stereo unspecified)	.	.	.	17.3	.	.
Cc1ccc2nc(NC(=O)C3CCN(S(=O)(=O)c4cnc[nH]4)CC3)sc2c1	.	.	.	.	.	30.9
Cc1cccc(OCC(=O)NNC(=O)Nc2cccc(Cl)c2)c1C	/	.	.	.	.	.
CC(NC(=O)C1CCCN(S(=O)(=O)c2cnc[nH]2)C1)c1ccccc1 (stereo unspecified)	.	.	.	17.7	.	.
CCOc1ccc2nc(NC(=O)C3CCN(S(=O)(=O)c4cnc[nH]4)CC3)sc2c1	.	.	.	.	.	30.3
CC(C)Cc1csc(NC(=O)c2ccc(Br)cc2)c1C(=O)O	.	/	.	.	.	/
O=C(N/N=C/c1ccc(O)cc1)c1cccc(N/N=C/c2ccc(O)cc2)c1	.	/	.	17.4	.	/
Cc1ccc(N(C)C(=O)c2ccc(CNc3c(N4CCC(C)CC4)c(=O)c3=O)cc2)cc1	.	/	.	.	.	/
Cc1cc(/C=C2\C(=N)N3N=C(c4ccco4)SC3=NC2=O)c(C)n1Cc1ccccc1	.	/	.	.	.	/
O=C1CC(c2cccc([N+](=O)[O-])c2)c2ccc3ccccc3c2N1 (stereo unspecified)	/	.	.	.	.	36.4
CCCOc1ccc(/C=N/Nc2cccc([N+](=O)[O-])c2)c(O)c1	.	.	.	.	.	.
SMILES	S1P3 antag	Redox H2O2 prof	S1P4 antag	p97 inhibitor	S1P4 ag	Arbovirus inh
Cc1ccc(-n2ncc3c(NNC(=O)Cc4ccccc4)ncnc32)cc1	.	.	.	.	.	.
Cc1ccc(NC(=O)CSc2nnc(CNC(=O)c3cccs3)o2)cc1	.	.	.	.	.	.
CCOc1ccc2nc(NC(=O)Nc3cccs3)sc2c1	57.5	.	.	.	.	35.7
O=C1c2ccccc2N2C(=O)c3ccccc3[C@H]2N1c1ccccc1	/	.	.	.	.	30.1
CCOC(=O)c1c(-c2ccc(C)c(C)c2)csc1NC(=O)C1CC=CCC1C(=O)O (stereo unspecified)	/	.	.	.	.	40.9
COC(=O)C(C)NC(=O)c1ccc(C(C)(C)C)cc1 (stereo unspecified)	.	.	.	.	.	.
COc1ccc2oc(=O)c(C(=O)NCC3CCCO3)cc2c1 (stereo unspecified)	.	.	.	.	.	.
CCOCCCn1c(=NC(C)=O)c(C(=O)OCC)cc2c(=O)n3ccccc3nc21	.	.	.	.	.	.
COc1ccc(Cl)cc1NC(=O)NCCCl	/	.	.	.	.	.
CC(C)(C)c1nc[nH]c(=O)c1Br	.	.	.	.	.	.
Cc1nc2c(c3c1[nH]c1ccccc13)C(O)CC(C)(C)C2 (stereo unspecified)	.	.	.	.	.	53.8
CCc1ccc(C2=CC(c3cc(Br)ccc3F)n3ncnc3N2)cc1 (stereo unspecified)	/	.	.	.	.	62.1
CCOc1ccc(-n2c(SCC(=O)Nc3cc(OC)c([N+](=O)[O-])cc3C)nc3ccccc32)cc1	.	.	.	.	.	53.9
C/C(Cn1cnc([N+](=O)[O-])n1)=N/NC(=O)COc1c(Cl)cc(Cl)cc1Cl	.	.	.	.	.	.
Nc1nc(-c2ccc3ccccc3c2)c(C2(O)C(=O)Nc3c(Br)cc(F)cc32)s1 (stereo unspecified)	/	.	.	.	.	.
COc1ccc(N2CSC3=C(C#N)C(c4cccc(OC)c4OC)CC(=O)N3C2)cc1 (stereo unspecified)	98.9	.	.	.	.	.
COc1ccc(Nc2ccc(OC)cc2)cc1	.	/	.	14.7	.	/
O=C(O)CCN1C(=O)/C(=C/c2ccc(-c3nc4ccccc4s3)o2)SC1=S	/	.	.	.	.	42.2
CCOC(=O)c1cc2c(=O)n3ccccc3nc2n(CCOC)c1=NC(=O)C(C)(C)C	/	.	.	.	.	.
COc1cccc(CNC(=O)C2CCN(S(=O)(=O)N3CCC4(CC3)OCCO4)CC2)c1	.	.	.	.	.	.
COc1cccc(C2CC(c3ccc(Cl)cc3Cl)Nc3nc(N)nn32)c1 (stereo unspecified)	.	.	.	.	.	41.5
CC(C)C(C(=O)NCc1ccco1)N(C(=O)CNS(=O)(=O)c1ccc(Cl)cc1)C1CCCC1 (stereo unspecified)	.	.	.	.	11.3	.
O=C(CSc1nnc(-c2cccnc2)n1Cc1ccco1)N1c2ccccc2Sc2ccccc21	91.2	.	.	.	.	.
Cc1nn(CC(=O)OCCOc2ccc(Br)cc2)c(C)c1[N+](=O)[O-]	.	.	.	.	.	60.7
N[C@@H](Cc1cc(I)c(Oc2ccc(O)c(I)c2)c(I)c1)C(=O)O	.	.	.	.	.	47.4!
CCOc1cccc2cc(-c3nnc(-c4ccccc4)o3)c(=O)oc12	65.2	/	/	/	/	/
